Drawing on PubChem BioAssay, this text covers composite z-score and z-score for five compounds.

Active and inactive are the calls of the source. Unless noted, no rule for the calls is given here.

The subject of assay [1] is Wnt5a (protein binding on small-molecule microarray). Nature of the assay: Wnt5a binders on small-molecule microarray, primary screen, biophysical, 635/667 nm fluorescence (AID 1142).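 Also: fluorescence read at 667 nm with signal to noise per printed feature.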 To be noted: 635 nm fluorescence, higher = more signal.
The nature of assay [2]: cell viability in Huh7 cells, primary screen, cytotoxicity control for HCV replication inhibitor project, CellTiter-Glo luminescence, basal, 48 h (AID 1143).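 Also: Huh7 hepatoma cells carrying a hepatitis C replication reporter with no stimulus; test concentration not given here.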 As to conditions: Huh7 HCV replicon, higher = more signal, called active from +8 up or from −8 down.
Assay [3] in a line: P. aeruginosa biofilm formation inhibitors, primary screen, PAO1 strain, BacTiter-Glo luminescence, LB-PBS (AID 1144). As to conditions: 12 h, higher = more signal.
Assay [4] is described as follows: CREB reporter modulators without forskolin, primary screen, cell-based, PC12, CRE-LacZ reporter, unstimulated (AID 1145). To be noted: no forskolin, luminescence, 4.5 h, higher = more signal, called active from +8 up or from −8 down.
The nature of assay [5]: CREB reporter modulators under forskolin, primary screen, cell-based, PC12, CRE-LacZ reporter, forskolin-stimulated (AID 1146).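 Also: PC12 cells with 6xCRE LacZ reporter stimulated by forskolin 10 µM; beta-galactosidase reporter signal reflecting CREB driven transcription.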 To be noted: luminescence, 4.5 h, higher = more signal, called active from +8 up or from −8 down.
In assay [6] the target is Streptavidin (Streptomyces avidinii) (UniProt P22629). Nature of the assay: streptavidin binders on small-molecule microarray, primary screen, artefact control for SMM compound annotation, biophysical, 635/667 nm fluorescence (AID 1147).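 Also: signal reflects streptavidin binding to arrayed compounds as a control protein.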 To be noted: streptavidin binding, higher = more signal.
Streptavidin (Streptomyces avidinii), sequence (P22629 whole entry, looked up): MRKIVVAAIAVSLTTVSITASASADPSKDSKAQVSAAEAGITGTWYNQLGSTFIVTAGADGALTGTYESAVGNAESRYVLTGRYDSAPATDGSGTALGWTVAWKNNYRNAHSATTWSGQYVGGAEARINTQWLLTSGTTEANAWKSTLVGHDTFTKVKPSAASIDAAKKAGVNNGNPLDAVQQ
Assay [7] can be described thus: small-molecule binders of probe aInhba, primary screen, biochemical, small-molecule microarray, 635/667 nm fluorescence (AID 1148).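 Also: score merges 667nm spot fluorescence with signal-to-noise for antibody binding to printed compounds.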 To be noted: higher = more signal.
Assay [8] has as its target Torsin-1A (Homo sapiens) (UniProt O14656). As to the kind of experiment: torsin A binders from cell lysate, primary screen, small-molecule microarray, wild-type, 635/667 nm (AID 1149). To be noted: COS7 hTOR1A-WT lysate, 635 nm fluorescence, higher = more signal.
The target is the same in assay [9]. Nature of the assay: small-molecule binders of mutant TOR1A in lysate, primary screen, cell lysate, small-molecule microarray, COS7 lysate, 635/667 nm fluorescence (AID 1150).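 Also: score pools 667 nm emission and signal to noise measuring lysate protein binding.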 As to conditions: COS7 hTOR1A mutant lysate, 635 nm fluorescence, higher = more signal.
Assay [10] deals with Sonic hedgehog protein (Shh). Nature of the assay: small-molecule binders of Shh protein, primary screen, biochemical, small-molecule microarray, 635/667 nm fluorescence (AID 1151).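 Also: Shh protein binding to compounds spotted on small-molecule microarray slides; score combines spot fluorescence intensity with signal-to-noise across triplicate slides.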 As to conditions: small-molecule microarray binding, 635 nm fluorescence; higher = more signal.
A short description of assay [11]: E. coli DRC41 culture turbidity changes, primary screen, E. coli filamentation inducer project, strain DRC41, OD650, 48 h (AID 1152).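 Also: E. coli MC1000 strain DRC41 lacking acrAB efflux pump and sulA.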 As to conditions: E. coli DRC41 (acrAB sulA), higher = more signal, called active from +8 up or from −8 down.
The nature of assay [12]: small-molecule binders of probe aLefty1, primary screen, biochemical, small-molecule microarray, 635/667 nm fluorescence (AID 1153).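 Also: score merges spot fluorescence with signal-to-noise ratio from the scanned slide images.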 To be noted: higher = more signal.
Assay [13] in a line: PSAC antagonists in infected red cells, primary screen, cell-based, P. falciparum Indochina, OD700, 1 h (AID 1154). To be noted: P. falciparum Indochina infected RBC osmotic lysis, higher = more signal, called active from +8 up or from −8 down.
A short description of assay [14]: PSAC antagonists in infected red cells, primary screen, cell-based, P. falciparum Indochina, OD700, 2 h (AID 1155).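 Also: lysis reports solute entry through the parasite surface anion channel PSAC; channel blockers reduce lysis of infected cells.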 As to conditions: P. falciparum Indochina infected erythrocytes, osmotic lysis OD700; higher = more signal, called active from +8 up or from −8 down.
Assay [15] can be described thus: osmotic lysis modulators in infected erythrocytes, primary screen, PSAC antagonist project, cell-based, P. falciparum Indochina, OD700, 3 h (AID 1156). As to conditions: higher = more signal, called active from +8 up or from −8 down.
A short description of assay [16]: PSAC antagonists in infected red cells, primary screen, cell-based, P. falciparum Indochina, OD700, 18 h (AID 1157). To be noted: P. falciparum Indochina infected erythrocytes, osmotic lysis OD700, 18 h; higher = more signal, called active from +8 up or from −8 down.
The nature of assay [17]: modulators of S6 phosphorylation in cells, primary screen, cell-based, A549, cytoblot, luminescence, serum-stimulated (AID 1158).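 Also: serum-stimulated A549 lung adenocarcinoma cells; signal is phosphorylated S6 detected by cytoblot immunostaining with HRP secondary.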 To be noted: A549 phospho-S6 cytoblot, 5 h, higher = more signal.
The target of assay [18] is NADPH oxidase 2 (Homo sapiens) (UniProt P04839). Nature of the assay: NOX2-dependent H2O2 signal modulators, primary screen, NOX inhibitor project, cell-based, HEK293-NOX2, PMA-stimulated, Amplex Red fluorescence (AID 1159). Also: test concentration not given here. To be noted: 45 min, higher = more signal, called active from +8 up or from −8 down.
NADPH oxidase 2 (Homo sapiens), sequence (P04839 whole entry, looked up): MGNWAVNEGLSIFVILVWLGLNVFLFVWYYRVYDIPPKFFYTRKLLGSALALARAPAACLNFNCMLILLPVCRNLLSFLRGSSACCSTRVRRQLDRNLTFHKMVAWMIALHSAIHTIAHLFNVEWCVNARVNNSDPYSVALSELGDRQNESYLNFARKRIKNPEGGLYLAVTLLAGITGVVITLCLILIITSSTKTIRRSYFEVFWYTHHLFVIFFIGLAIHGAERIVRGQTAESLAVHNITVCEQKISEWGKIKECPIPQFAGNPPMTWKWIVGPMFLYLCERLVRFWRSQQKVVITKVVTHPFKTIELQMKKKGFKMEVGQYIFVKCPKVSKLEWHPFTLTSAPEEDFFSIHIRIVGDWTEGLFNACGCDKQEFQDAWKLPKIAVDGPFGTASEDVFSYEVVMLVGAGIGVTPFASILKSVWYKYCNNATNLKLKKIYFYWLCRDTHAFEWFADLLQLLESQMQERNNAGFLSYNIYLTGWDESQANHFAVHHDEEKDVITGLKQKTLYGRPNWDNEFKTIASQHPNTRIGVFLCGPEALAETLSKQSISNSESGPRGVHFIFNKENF
The target in assay [19] is NADPH oxidase 4 (Homo sapiens) (UniProt Q9NPH5). As to the kind of experiment: NOX4-dependent H2O2 signal modulators, primary screen, NOX inhibitor project, cell-based, HEK293-NOX4, tetracycline-induced, Amplex Red fluorescence (AID 1160). As to conditions: 45 min, higher = more signal, called active from +8 up or from −8 down.
NADPH oxidase 4 (Homo sapiens), sequence (Q9NPH5 whole entry, looked up): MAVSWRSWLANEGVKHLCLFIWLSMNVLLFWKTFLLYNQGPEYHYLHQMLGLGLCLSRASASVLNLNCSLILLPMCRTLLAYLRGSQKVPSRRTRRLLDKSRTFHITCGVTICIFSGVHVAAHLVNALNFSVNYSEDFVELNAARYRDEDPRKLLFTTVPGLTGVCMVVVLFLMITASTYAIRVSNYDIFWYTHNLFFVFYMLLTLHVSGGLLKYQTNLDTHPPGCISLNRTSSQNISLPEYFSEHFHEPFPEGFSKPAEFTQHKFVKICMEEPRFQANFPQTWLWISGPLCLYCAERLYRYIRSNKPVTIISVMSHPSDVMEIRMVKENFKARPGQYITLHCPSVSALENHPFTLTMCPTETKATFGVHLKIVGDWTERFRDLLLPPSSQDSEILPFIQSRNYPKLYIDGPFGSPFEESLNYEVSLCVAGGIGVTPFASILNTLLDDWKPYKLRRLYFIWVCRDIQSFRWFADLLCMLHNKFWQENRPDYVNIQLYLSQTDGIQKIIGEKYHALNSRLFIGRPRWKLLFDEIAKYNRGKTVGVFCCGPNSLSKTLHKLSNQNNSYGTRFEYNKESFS
In assay [20] the target is NADPH oxidase 5 (Homo sapiens) (UniProt Q96PH1). Nature of the assay: NOX5-dependent H2O2 signal modulators, primary screen, NOX inhibitor project, cell-based, HEK293-NOX5, Amplex Red fluorescence (AID 1161). To be noted: HEK293-NOX5, ionomycin, 45 min, higher = more signal.
NADPH oxidase 5 (Homo sapiens), sequence (Q96PH1 whole entry, looked up): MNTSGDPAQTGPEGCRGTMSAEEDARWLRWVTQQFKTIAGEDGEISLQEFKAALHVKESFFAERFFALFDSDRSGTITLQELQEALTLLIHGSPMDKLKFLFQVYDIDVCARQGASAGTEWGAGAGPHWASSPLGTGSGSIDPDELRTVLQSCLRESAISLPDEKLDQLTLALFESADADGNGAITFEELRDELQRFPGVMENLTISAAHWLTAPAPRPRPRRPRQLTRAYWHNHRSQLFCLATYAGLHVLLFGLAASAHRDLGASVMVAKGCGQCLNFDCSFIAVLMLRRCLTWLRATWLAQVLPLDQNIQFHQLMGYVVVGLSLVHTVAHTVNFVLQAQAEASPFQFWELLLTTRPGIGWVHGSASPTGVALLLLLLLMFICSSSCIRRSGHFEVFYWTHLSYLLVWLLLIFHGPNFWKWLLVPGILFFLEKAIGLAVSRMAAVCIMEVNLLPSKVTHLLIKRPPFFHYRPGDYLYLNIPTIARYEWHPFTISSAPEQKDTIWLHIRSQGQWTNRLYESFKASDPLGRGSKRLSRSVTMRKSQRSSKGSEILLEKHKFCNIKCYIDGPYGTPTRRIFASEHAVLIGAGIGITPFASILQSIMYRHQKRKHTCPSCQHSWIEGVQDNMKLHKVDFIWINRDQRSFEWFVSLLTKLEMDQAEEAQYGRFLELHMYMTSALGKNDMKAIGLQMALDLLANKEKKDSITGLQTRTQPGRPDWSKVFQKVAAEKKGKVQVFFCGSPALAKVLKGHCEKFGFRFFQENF

Torsin-1A (Homo sapiens), sequence (O14656 whole entry, looked up): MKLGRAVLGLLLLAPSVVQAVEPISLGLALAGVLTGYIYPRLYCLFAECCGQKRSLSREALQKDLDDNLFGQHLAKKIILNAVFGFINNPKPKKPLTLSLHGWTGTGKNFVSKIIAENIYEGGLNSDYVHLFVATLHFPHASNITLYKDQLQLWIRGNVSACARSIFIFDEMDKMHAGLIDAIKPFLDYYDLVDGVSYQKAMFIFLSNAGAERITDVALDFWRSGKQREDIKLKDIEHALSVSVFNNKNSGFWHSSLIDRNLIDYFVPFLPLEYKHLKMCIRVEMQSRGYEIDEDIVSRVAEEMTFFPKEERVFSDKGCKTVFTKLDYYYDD

Regarding `COCC(=C=CC[C@H](O)c1ccc(CO)o1)CCO`, the composite z-score in assay [1] is 0.181; in assay [6], 0.141; in assay [7], -0.003; with Torsin-1A (Homo sapiens) [8], 0.494; with Torsin-1A (Homo sapiens) [9] it was 0.246; in [10], 1.99. This compound came in with a composite z-score in [12] of -0.198. The z-score in [2] is -0.25 (inactive); in [3], 0.308 (inactive); in [4], 1.51 (inactive); in [5] it was -0.255 (inactive); in assay [11] it was -0.434 (inactive); in assay [13], 0.811 (inactive). Moreover, the z-score was 0.0508 (inactive) in assay [14]; -0.148 (inactive) in assay [15]; -0.159 (inactive) in [16]; -0.992 in assay [17]; 0.249 (inactive) in [18]; -0.177 (inactive) in assay [19]. This compound also yielded a z-score in [20] of -0.224.

For the compound `COc1cc2c(cc1O)C(C1CC1)N(C)CC2` (stereo not given), the composite z-score is -0.201 in assay [1]; -0.991 in assay [6]; -0.203 in assay [7]; -0.829 with Torsin-1A (Homo sapiens) [8]; -1.04 with Torsin-1A (Homo sapiens) [9]; -0.314 in assay [10]. The compound also came in with a composite z-score in [12] of -0.0538. Moreover, the z-score in [2] is -0.426 (inactive); in assay [3] it was 0.991 (inactive); in assay [4], 0.479 (inactive); in assay [5], -1.44 (inactive); in [11], 0.941 (inactive); in [13], 1.79 (inactive). Further, the z-score in assay [14] is 0.546 (inactive); in [15], 0.0776 (inactive); in [16], 0.573 (inactive); in [17], -0.0452; in assay [18], -4.61 (inactive); in [19], -2.57 (inactive). The z-score in [20] was -2.96.

For `CCCNC(=O)[C@@]1(C)c2ccccc2C(=O)N(c2ccc(C)cn2)[C@H]1c1ccc(CO)cc1`, the composite z-score in assay [1] was -0.297; in assay [6], -0.516; in assay [7], 0.0398; with Torsin-1A (Homo sapiens) [8], 0.399; with Torsin-1A (Homo sapiens) [9], 0.266; in assay [10], 0.224. This compound yielded a composite z-score in assay [12] of 0.0533. Further, the z-score in [2] was 0.242 (inactive); in assay [3] it was -0.31 (inactive); in assay [4] it was 1.29 (inactive); in [5], -0.0049 (inactive); in assay [11] it was -0.819 (inactive); in assay [13], 1.57 (inactive). The z-score is 0.123 (inactive) in assay [14]; 0.181 (inactive) in [15]; 0.0101 (inactive) in assay [16]; 0.426 in assay [17]; -1.23 (inactive) in [18]; 0.155 (inactive) in assay [19]. The z-score in assay [20] amounted to 0.238.

Consider `C=CCN1C(=O)[C@]2(CCC(=O)OC(C)(C)C)N=C(c3ccc(OCCCO)cc3)O[C@@H]2c2ccccc21`, for which the composite z-score in assay [1] is 0.176; in [6], 0.0475; in assay [7], 0.0631; with Torsin-1A (Homo sapiens) [8] it was -0.0806; with Torsin-1A (Homo sapiens) [9], 0.19; in assay [10], 1.71. The same compound displayed a composite z-score in [12] of 0.576. Further, the z-score in assay [2] was -3.67 (inactive); in [3], -0.149 (inactive); in [4] it was 0.124 (inactive); in [5] it was -1.99 (inactive); in assay [11], 0.736 (inactive); in [13], 34.1 (active). The z-score in assay [14] was 32.3 (active); in assay [15], 2.29 (inactive); in assay [16], 12.1 (active); in assay [17], 0.708; in assay [18], -2.67 (inactive); in assay [19], 0.56 (inactive). In assay [20], this compound registered a z-score of -0.299.

`CCOC(=O)C1=C[C@@H](C(C)C)N(S(=O)(=O)c2ccc(C)cc2)[C@H]1c1ccc(C(F)(F)F)cc1`: the composite z-score in assay [1] is 0.418; in [6], 0.908; in assay [7], -0.12; with Torsin-1A (Homo sapiens) [8], 0.505; with Torsin-1A (Homo sapiens) [9], 0.682; in [10], 0.217. For the same compound, in [12], the composite z-score was 0.2. In addition, the z-score in assay [2] was -3.82 (inactive); in assay [3], 0.803 (inactive); in [4] it was 0.939 (inactive); in assay [5] it was -1.13 (inactive); in assay [11], -1.58 (inactive); in [13] it was 0.172 (inactive). For the same compound, the z-score in assay [14] was 0.279 (inactive); in assay [15], -0.422 (inactive); in assay [16], 0.0209 (inactive); in assay [17], -0.696; in assay [18], -0.116 (inactive); in assay [19], 0.024 (inactive). The compound also showed a z-score in assay [20] of 0.599.
